Source: PubChem BioAssay
The source made the active and inactive calls.

tested on: XIP peptide (Xip251-270) binding; experiment: small-molecule binders of XIP peptide, primary screen, biochemical, small-molecule microarray, fluorescence 635/667 nm, 0.1 µg/mL protein (AID 1182); conditions: fluorescent protein binding, 635 nm, higher = more signal, called active from +8 up or from −8 down

| SMILES | composite z-score |
| --- | --- |
| CC(C)CNC(=O)[C@@]1(c2ccc([N+](=O)[O-])cc2)CC(=O)N(C2CCCCC2)[C@@H]1c1ccc(CO)cc1I | 0.551 (inactive) |
| CCCCC(=C=CC[C@@H](O)c1ccc(OCCO)cc1)C[C@@H](O)COCc1ccccc1 | 0.117 (inactive) |
| CC[C@H]1C2=C3C(CC[C@H]4C(OCc5ccc(F)cc5C(F)(F)F)OC[C@](C)([C@@H]34)N(C(=O)OC(C)(C)C)C2)C2COC(=O)OCC21 (stereo partly specified) | 3.17 (inactive) |
| CCCCN1CC=CC23O[C@@H]4/C=C\CCC(C)OC(=O)C4[C@H]2C(=O)N(CCCCCCO)[C@@H]3C1=O (stereo partly specified) | 0.879 (inactive) |
| C=C(COC)/C(=C/C[C@@H](OC(=O)c1ccncc1)c1cccc(OCCO)c1)c1cnc2ccccc2c1 | 0.482 (inactive) |
| C=C(CCCC)/C(=C/C[C@@H](OC(=O)c1ccncc1)c1cccc(OCCO)c1)c1cnc2ccccc2c1 | 0.389 (inactive) |
| CO[C@H]1O[C@H](CO)[C@@H](OC(=O)Nc2ccccc2-c2ccccc2)[C@H](OC(=O)Nc2ccc3c(c2)OCO3)[C@@H]1OC(=O)Nc1ccc2c(c1)OCO2 | 0.882 (inactive) |
| C#CCNC(=O)[C@H](Cc1ccccc1)NC(=O)[C@@H](N=[N+]=[N-])C(C)C | 0.056 (inactive) |
| COCC(=C=CC[C@H](O)c1cccc(OCCO)c1)C[C@H](O)c1ccccn1 | 0.198 (inactive) |
| COc1ccc([Si](C)(C)[C@H]2[C@H](CCn3cc(CCO)nn3)O[C@@]3(C(=O)N(Cc4ccc(N5C(=O)c6cccc7cccc5c67)cc4)c4ccccc43)[C@@H]2C)cc1 | 0.146 (inactive) |
| COCCOC(=O)N1C(=O)[C@@]2(c3cc(C#CC4=CCCCC4)ccc31)[C@H](c1ccc(O)cc1)N1[C@H](c3ccccc3)[C@H](c3ccccc3)OC(=O)[C@H]1[C@@H]2C(=O)Nc1nc2ccccc2s1 | 0.863 (inactive) |

tested on: XIP peptide (Xip251-270); experiment: small-molecule binders of XIP peptide, primary screen, biochemical, small-molecule microarray, fluorescence 635/667 nm, 0.5 µg/mL protein (AID 1183); conditions: small-molecule microarray binding, fluorescence 635 nm; higher = more signal

| SMILES | composite z-score |
| --- | --- |
| C=CCNC(=O)[C@@H]1[C@H]2C(=O)O[C@H](c3ccccc3)[C@H](c3ccccc3)N2[C@H](c2ccccc2OCCO)[C@@]12C(=O)N(C(=O)OCCOC)c1ccc(C#CC3=CCCCC3)cc12 | 0.769 |
| CC(C)(C)OC(=O)CC[C@]1(C(=O)O)N=C(c2ccc(OCCCO)cc2)O[C@H]1c1ccccc1 | 0.543 |
| CN(C)CCCN1C(=O)[C@@]2(c3ccc([N+](=O)[O-])cc3)CC(=O)N(CC34CC5CC(CC(C5)C3)C4)[C@@H]2c2ccc(CO)cc21 | 0.35 |
| C=C(C(=O)CC[C@H](OC(=O)c1cccnc1)c1cccc(OCCO)c1)C(C)C | 0.183 |
| O=C1OCC=C[C@H]2OC34C=CCN(Cn5nnc6ccccc65)C(=O)[C@H]3N(CCCCCCO)C(=O)[C@@H]4[C@@H]12 (stereo partly specified) | -0.714 |
| COCCOC(=O)N1C(=O)[C@@]2(c3cc(C#CCNC(N)=O)ccc31)[C@H](C(=O)N1CCCCCCC1)[C@H]1C(=O)O[C@H](c3ccccc3)[C@H](c3ccccc3)N1[C@@H]2c1ccc(O)cc1 | 0.46 |
| COc1ccc(CCNC(=O)[C@@]2(Sc3ccc(C)cc3)CC(=O)N(Cc3cc(C(F)(F)F)cc(C(F)(F)F)c3)[C@@H]2c2ccc(CO)cc2I)cc1 | 0.858 |
| COc1cc2c(cc1O)C(C)N(Cc1cc3c(cc1Br)OCO3)CC2 (stereo unspecified) | 0.291 |
| CC(C)(C)OC(=O)CC[C@@]1(C(=O)O)N=C(c2ccc(OCCCO)cc2)O[C@@H]1c1ccccc1CN=[N+]=[N-] | 0.963 |
| CC(C)C(=C=CC[C@H](O)c1ccc(OCCO)cc1)C[C@H](O)c1cc(Cl)cc(Cl)c1O | 0.746 |
| CC(C)NC(=O)[C@@]1(C)c2ccccc2C(=O)N(C(C)C)[C@H]1c1ccc(CO)cc1 | 0.884 |
| CCOC(=O)[C@H]1C/C=C/C[C@H](C(=O)OCC)C(=O)O[C@H]2[C@@H](OC)O[C@H](CO)[C@@H](OC(=O)CCc3ccccc3)[C@@H]2OC1=O | 0.486 |
| COCCOC(=O)N1C(=O)[C@@]2(c3cc(C#Cc4ccc(OC)cc4)ccc31)[C@H](C(=O)NC[C@H](O)c1ccccc1)[C@H]1C(=O)O[C@H](c3ccccc3)[C@H](c3ccccc3)N1[C@@H]2c1ccc(O)cc1 | 0.775 |
| COc1ccc([Si](C)(C)[C@@H]2[C@@H](CC(=O)N3CCC[C@H]3CO)O[C@]3(C(=O)N(Cc4ccc(N5C(=O)c6cccc7cccc5c67)cc4)c4ccccc43)[C@H]2C)cc1 | 0.792 |
| O=C1O[C@@H](c2ccccc2)[C@@H](c2ccccc2)N2[C@@H](c3ccccc3OCCO)[C@]3(C(=O)Nc4ccccc43)[C@@H](C(=O)NC[C@H](O)c3ccccc3)[C@H]12 | -0.303 |
| COC(=O)[C@@]1(Cc2ccc(OC)cc2)[C@H]2c3cc(C(=O)N(C)C)n(CCc4c[nH]c5ccc(O)cc45)c3C[C@H]2CN1C(=O)c1ccccc1 | 0.657 |
| C[N+](C)(C)CCCC[C@@H]1NC(=O)[C@@H]2C[C@H](C(=O)O)[C@H](c3ccc(O)cc3)N2C1=O | 0.124 |
| COc1ccc([Si](C)(C)[C@@H]2[C@@H](CCn3cc([C@H](O)c4ccccc4)nn3)O[C@]3(C(=O)N(Cc4ccc(N5CCOC5=O)cc4)c4ccccc43)[C@H]2C)cc1 | 0.823 |

| SMILES | composite z-score |
| --- | --- |
| CC(=O)n1cc(C(O)C2C=CC3C(=O)N(Cc4ccccc4)C(=O)C3N2n2cnnc2)c2ccccc21 (stereo unspecified) | 0.008 |
| C=CC[C@]12N=C(c3ccc(OCCCO)cc3)O[C@H]1c1ccccc1N(C)C2=O | 0.842 |
| CC1CC/C=C\[C@H]2OC34C=CCN(c5ccc6ccccc6c5)C(=O)[C@H]3N(C(CO)C(C)C)C(=O)[C@@H]4C2C(=O)O1 (stereo partly specified) | -0.0558 |
| C=CCOC(=O)[C@H]1[C@@H]2C(=O)O[C@@H](c3ccccc3)[C@@H](c3ccccc3)N2[C@@H](c2ccc(OCCOC(=O)[C@H]3C[C@H]4C(=O)N[C@@H](Cc5ccccc5)C(=O)N4[C@H]3c3cccc(OCCO)c3)cc2)[C@]12C(=O)Nc1ccc(I)cc12 | 0.464 |
| CN(C)CCCCNC(=O)[C@H]1C[C@H]2C(=O)N[C@@H](CCCCN(C)C)C(=O)N2[C@H]1c1cccc(OCCO)c1 | 0.675 |
| CCCC[C@@H]1C[C@H]1[C@@H](NC(=O)c1cccnc1)c1ccc(-c2ccccc2)cc1 | -0.0356 |
| CC(C)CNC(=O)[C@@]1(c2ccc([N+](=O)[O-])cc2)CC(=O)N(C2CCCCC2)[C@@H]1c1ccc(CO)cc1I | 0.792 |
| CCCCC(=C=CC[C@@H](O)c1ccc(OCCO)cc1)C[C@@H](O)COCc1ccccc1 | 0.408 |
| CC[C@H]1C2=C3C(CC[C@H]4C(OCc5ccc(F)cc5C(F)(F)F)OC[C@](C)([C@@H]34)N(C(=O)OC(C)(C)C)C2)C2COC(=O)OCC21 (stereo partly specified) | 0.393 |
| CCCCN1CC=CC23O[C@@H]4/C=C\CCC(C)OC(=O)C4[C@H]2C(=O)N(CCCCCCO)[C@@H]3C1=O (stereo partly specified) | 0.0096 |
| C=C(COC)/C(=C/C[C@@H](OC(=O)c1ccncc1)c1cccc(OCCO)c1)c1cnc2ccccc2c1 | 0.763 |
| C=C(CCCC)/C(=C/C[C@@H](OC(=O)c1ccncc1)c1cccc(OCCO)c1)c1cnc2ccccc2c1 | 0.405 |
| CO[C@H]1O[C@H](CO)[C@@H](OC(=O)Nc2ccccc2-c2ccccc2)[C@H](OC(=O)Nc2ccc3c(c2)OCO3)[C@@H]1OC(=O)Nc1ccc2c(c1)OCO2 | 0.801 |
| C#CCNC(=O)[C@H](Cc1ccccc1)NC(=O)[C@@H](N=[N+]=[N-])C(C)C | 0.262 |
| COCC(=C=CC[C@H](O)c1cccc(OCCO)c1)C[C@H](O)c1ccccn1 | 0.157 |
| COc1ccc([Si](C)(C)[C@H]2[C@H](CCn3cc(CCO)nn3)O[C@@]3(C(=O)N(Cc4ccc(N5C(=O)c6cccc7cccc5c67)cc4)c4ccccc43)[C@@H]2C)cc1 | 0.625 |
| COCCOC(=O)N1C(=O)[C@@]2(c3cc(C#CC4=CCCCC4)ccc31)[C@H](c1ccc(O)cc1)N1[C@H](c3ccccc3)[C@H](c3ccccc3)OC(=O)[C@H]1[C@@H]2C(=O)Nc1nc2ccccc2s1 | 0.843 |
